Bioassay records: PubChem BioAssay, National Center for Advancing Translational Sciences (NCATS)
DRD3 agonist = activates the human D3 dopamine receptor. 410,000 tested, 0.58% active. AID 652048. D3R DiscoveRx beta-arrestin cells, luminescence, 90 min. P35462. max activation, %; in the data active means max activation above about 30%; further: 0% is about no effect
Target sequence (P35462 whole entry, looked up): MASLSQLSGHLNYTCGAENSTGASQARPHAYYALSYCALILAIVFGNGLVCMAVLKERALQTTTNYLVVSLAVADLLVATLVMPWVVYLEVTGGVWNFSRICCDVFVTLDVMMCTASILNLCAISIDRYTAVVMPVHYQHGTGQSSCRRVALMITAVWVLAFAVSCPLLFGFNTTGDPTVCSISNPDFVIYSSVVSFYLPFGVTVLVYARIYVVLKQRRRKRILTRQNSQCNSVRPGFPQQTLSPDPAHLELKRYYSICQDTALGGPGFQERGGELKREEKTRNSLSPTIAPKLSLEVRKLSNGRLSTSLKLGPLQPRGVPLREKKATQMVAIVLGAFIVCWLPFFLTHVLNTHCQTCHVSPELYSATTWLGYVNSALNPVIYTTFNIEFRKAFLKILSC
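Cells at 1500/well, incubated overnight, then treated with pinned compounds (dopamine as control) for 90 min at 37 degrees C. DiscoveRx reagent added for 30 - 60 minutes at room temperature; luminescence read.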
DT40 TDP1 CPT = growth inhibition of DT40 Tdp1-/-;hTDP1 cells with camptothecin (screen for TDP1 inhibitors); 420,000 tested, 12% active; Potency, µM (series often up to 46.2 µM), inactives show top-dose activity change, negative = growth inhibition, hits mostly inhibitors; chicken DT40 Tdp1-/-;hTDP1 cells + 20 nM CPT, ATP luminescence, 48 h; further: potency means the concentration at half of the fitted maximal effect; on the % scale 0 is the no-effect control and ±100 the full control effect; nearly all actives have a fitted effect of over 55% in size
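Cell growth measured by CellTiter-Glo luminescence after a minimum 48 h, 37 C compound exposure with 20 nM CPT in Tdp1-knockout DT40 cells stably expressing hTDP1, seeded 400/well; qHTS titration format.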
DT40 TDP1 no CPT = qHTS for Inhibitors of human tyrosyl-DNA phosphodiesterase 1 (TDP1): qHTS in cells in absence of CPT. Potency, µM (highest dose often 46.2 µM), inactives show top-dose activity change, negative = growth inhibition, usual class: inhibitors. AID 686978, 2013. DT40 Tdp1-/- hTDP1 cells, no CPT, ATP luminescence, 48 h. 420,000 tested, 15% active; further: potency means the concentration at half of the fitted maximal effect; on the % scale 0 is the no-effect control and ±100 the full control effect; nearly all actives have a fitted effect of over 55% in size
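Growth of hTDP1-complemented DT40 Tdp1-knockout cells is measured by ATP luminescence after at least 48 hr compound exposure at 37 °C, with DMSO substituting for the 20 nM CPT used in the parallel screen.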
ClpP mod = qHTS Assay for Activators of ClpP | ATP-dependent Clp protease proteolytic subunit (Bacillus subtilis (strain 168)), P80244 | purified B. subtilis ClpP, FRET peptide cleavage, 20 min | Potency, µM (top dose mostly 57.5 µM), for inactives: at the highest dose activity change, negative = active | 340,000 tested, 1.9% active | AID 651965, 2013; active means well fitted falling curve with a large enough effect; inconclusive means small, poorly fitted or top-dose-only effect; inactive means no such curve, though single readings can be large or run the other way; further: potency means the concentration at half of the fitted maximal effect; the source files actives as falling curves though it sought activators and does not explain the sign; nearly all actives have a fitted effect of over 65% in size
Target sequence (P80244 whole entry, looked up): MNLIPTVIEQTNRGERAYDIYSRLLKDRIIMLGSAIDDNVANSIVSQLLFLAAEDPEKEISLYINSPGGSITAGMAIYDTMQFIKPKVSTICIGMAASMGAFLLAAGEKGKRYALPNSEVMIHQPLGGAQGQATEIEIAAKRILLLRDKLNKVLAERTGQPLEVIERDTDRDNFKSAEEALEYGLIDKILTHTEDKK
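Buffer: 100 mM Tris/HCl pH8, 100 mM KCl, 0.05% low protease BSA, 2.5% glycerol, 0.01% Tween-20. ClpP 10 microg/mL final; 20 min RT; delta FRET normalized to ADEP and DMSO controls.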
IL-1B inflam inh = blocks inflammasome-driven IL-1 beta release. THP-1 LPS/ATP IL-1B secretion, AlphaLISA, 16 h; hits give low values. 360,000 tested, 4.7% active. AID 743279. activity change, % at 57.5 µM; in the data active means activity change below about -50%; inconclusive means mostly about -30% to -49%; further: on the % scale 0 is the no-effect control and ±100 the full control effect
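Secreted IL-1B measured by AlphaLISA bead assay after 16 h compound exposure of THP-1 cells; compounds (final up to 57.5 uM) added 1 h before LPS (250 ng/mL) and ATP (1.25 mM) stimulation; lower signal means less secretion.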
D3 antag = D3 dopamine receptor (human) antagonism | P35462 | D3R cells, DiscoveRx beta-arrestin luminescence, antagonist mode; hits give low values | max response, negative = inhibition, % | 360,000 tested, 2.5% active; in the data active means max response below about -50%; inconclusive means no clear call, values can overlap the other calls; further: on the % scale 0 is the no-effect control and ±100 the full control effect
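Cells expressing the human receptor were seeded at 1500 cells/well, incubated overnight at 37 degrees C in 5% CO2, then exposed to library compounds with dopamine controls for 90 minutes at 37 degrees C before luminescent detection.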
Numbers without * were called inactive; ? = inconclusive; / = no result shown; ! = not active in a repeat; [ ] = dose if it differs, or a comment. In the library only some 21% were active in any assay of this set; here they are far more common. Unless noted, the call rests on the fitted dose curve; in most records, active means well fitted inhibition curve with a large enough effect; inconclusive means small, poorly fitted or top-dose-only effect; inactive means flat fitted curve, though single readings scatter.

SMILES	DRD3 agonist	DT40 TDP1 CPT	DT40 TDP1 no CPT	ClpP mod	IL-1B inflam inh	D3 antag
Cn1c(-c2cccc(Br)c2)n[nH]c1=O	-5	-12%	-7%	/	-3	-13
Cc1cc(-n2nc3ccc(Cl)cc3n2)c(O)c(C(C)(C)C)c1	-3	0%	4%	/	/	/
C=C1CC(C(=O)N/N=C/c2ccc(O)cc2)C1	-7	-2%	?	11µM*	0	15
Cc1ccn2c(=O)c(C(=O)NC3CCCCC3C)c(O)nc2c1 (stereo unspecified)	-3	16µM*	?	-4%	18	10
Cc1cccc(-n2cnc3cc(C(=O)N4CCc5ccccc54)ccc32)c1	3	-13%	?	-1%	-77*	-21
CC(C)[C@H](NS(=O)(=O)c1ccc2c(c1)OCCO2)C(=O)OCC(=O)Nc1cc(Cl)ccc1Cl	-8	?	29µM*	-1%	30	8
COc1cc2c(cc1OC)C(C)N(C(=O)c1ccc(Cl)c(S(=O)(=O)N3CCCCC3)c1)CC2 (stereo unspecified)	-2	21µM*	10µM*	1%	-16	15
CC(=O)Nc1cc(C(=O)N2CCCC2)ccc1S(=O)(=O)c1ccc(C)cc1	0	-20%	?	-2%	26	0
Cc1ccn2c(Cc3ccccc3)c(-c3ccc(F)cc3)nc2c1	-4	23µM*	21µM*	5%	-19	8
CCOC(=O)c1cnc(Nc2nc3ccccc3o2)nc1CN1CCN(C)CC1	-2	18µM*	13µM*	1%	89	0
CC[C@]12c3[nH]c4ccc(Cl)cc4c3CCN1C(=O)[C@@H](CC(=O)NC(C)(C)C)C[C@@H]2C(=O)N1CCN(C(=O)c2ccco2)CC1	11	15µM*	18µM*	-4%	-3	64
O=C(NCCCN1CCN(c2cccc(Cl)c2)CC1)C1CCC(=O)N1Cc1ccccc1Cl (stereo unspecified)	-4	16µM*	?	-6%	-55*	?
CC1=CC(=NOC(=O)c2cccc([N+](=O)[O-])c2)C=C(C)C1=O	-6	18µM*	12µM*	-2%	-85*	?
COc1ccc(C(c2nnnn2-c2c(C)cccc2C)N2CCN(C/C=C/c3ccccc3)CC2)cc1 (stereo unspecified)	-16	?	?	-2%	19	-87*
COc1ccc(-c2nn(-c3ccc(C)cc3)c3c2cnc2ccc(C)cc23)cc1OC	9	2%	0%	-12%	/	/
CCC(C)NC(=O)c1csc2c1CCCCC2 (stereo unspecified)	-9	-9%	-9%	-3%	10	-30
O=C(CCCOc1ccccc1)Nc1ccc(Cl)c(S(=O)(=O)N2CCOCC2)c1	8	18µM*	16µM*	1%	?	-2
Cc1ccc(S(=O)(=O)CC(=O)c2ccc3c(c2)OCCO3)cc1	0	-5%	-8%	/	15	1
Cc1cc(=O)n(C(NC(=O)c2ccccc2)C(=O)c2ccccc2)cn1 (stereo unspecified)	65*	-10%	-30%	1%	26	101
CC(C)COc1ccc(C(=O)Nc2cc(-c3ccccc3)no2)cc1	5	?	?	?	/	/
CC[C@]12c3[nH]c4cc(-c5ccco5)ccc4c3CCN1C(=O)[C@@H](CC(=O)NCCCOC)C[C@@H]2C(=O)N1CCN(C(=O)C2CC2)CC1	16	?	?	5%	-1	?
O=C(/C=C/c1cccs1)c1cc(F)ccc1OC(=O)N1CCOCC1	4	23µM*	?	1%	-54*	-23
CC1(C(=O)NCc2ccccc2)Cc2c(-c3cccc(C(F)(F)F)c3)ccnc2O1 (stereo unspecified)	-15	3.7µM*	5.8µM*	-6%	68	?
CCC1CN(CCNC(=O)c2cccc(C(=O)OC)c2)Cc2cc(OC)ccc2O1 (stereo unspecified)	/	4%[9.04 µM]	-26%	/	/	/
Cn1c(C(=O)N2CCC(C(=O)N3CCN(Cc4ccc5c(c4)OCO5)CC3)CC2)cc2sccc21	-9	-11%	?	3%	-1	0
SMILES	DRD3 agonist	DT40 TDP1 CPT	DT40 TDP1 no CPT	ClpP mod	IL-1B inflam inh	D3 antag
CC1C(=O)N(Cc2cn(CCC3OCCO3)nn2)CCS(=O)(=O)N1Cc1ccc(-c2ccc(F)nc2)cc1 (stereo unspecified)	2	-24%	?	0%	-18	1
N#Cc1ccsc1NC(=O)CN1C(=O)NC2(CCCCC2)C1=O	3	2%	21%	-5%	20	1
Cc1ccccc1-n1nc2c(c1NC(=O)CCCl)CSC2	-3	?	?	0%	15	8
CCOC(=O)Nc1ccc2c(c1)C(=NNC(N)=S)c1ccccc1-2	-10	6.5µM*	3.3µM*	-5%	-96*	?
CN1CCN(Cc2cc(=O)oc3cc4c(cc23)CCC4)CC1	-8	?	0%	-21%	-1	?
CCOC(=O)COc1c(Cl)cc(C2NC(=S)NC(c3ccccc3)=C2C(C)=O)cc1OC (stereo unspecified)	-8	-15%	-27%	1%	-95*	-12
Cc1cccc(C(=O)N2CCc3cc(-c4nc(NC(=O)CN5CCCC5)sc4C)ccc32)c1	-4	?	?	/	-10	15
C=CCOc1ccc(C(c2c(O)nc(SC)[nH]c2=O)c2c(O)nc(SC)[nH]c2=O)cc1	0	-4%	-2%	/	14	-29
O=C(NNC(=O)c1cnccn1)c1ccc(Cl)c(Cl)c1	3	7.3µM*	3.7µM*	1%	166	-19
O=C(NCc1ccccn1)C(=O)N/N=C/c1ccc2c(c1)OCO2	-4	-10%	-2%	1%	0	0
O=S(=O)(c1ccc(Br)cc1)c1nc(-c2ccccc2)oc1NCCN1CCOCC1	-14	?	?	-5%	-61*	0
O=C(CCC(=O)c1ccc(F)cc1)Nc1ccc(Cl)cc1	-19	2%	-15%	1%	/	/
COc1cccc(NC(=O)c2oc3ccccc3c2NC(=O)COc2ccccc2C)c1	-5	-25%	-20%	-2%	/	/
